Fewer than 10 of roughly 1,100 compounds were called active. Calls follow the shape of the dose curve; as a rule, active = well fitted curve in the direction sought with a large enough effect; inconclusive = small, poorly fitted or top-dose-only effect, or another doubt; inactive = no such curve, though single readings can be large or run the other way. Only a sample is shown.

The assay can be described thus: qHTS for Inhibitors of PI5P4K: ADP-Glo counter assay. Particulars: ADP-Glo detection counter-screen, luciferase luminescence, no enzyme; series mostly up to 76.9 µM. The source says:
In addition to finding PI5P, we discovered the type II phosphatidylinositol 5-phosphate 4-kinase (PI5P4K) family (alpha, beta, gamma isoforms) that catalyze the conversion of PI5P to PI(4,5)P2. Alternatively, PI(4,5)P2 can also be synthesized through phosphatidylinositol-4-phosphate (PI4P) by the type I phosphatidylinositol 4-phosphate 5-kinases (PI4P5K). These PI5P4K enzymes therefore represent one way by which cells can regulate endogenous PI5P levels and play important roles in insulin signaling and in stress responses. […] A qHTS PI5P4K-alpha ADP-Glo assay was developed to identify specific modulators of human PI5P4K, phosphatidylinositol-5-phosphate 4-kinase (Type II PIPK). This assay was screened against the MLSMR containing ~400,000 small molecules (PubChem AID 652105). To confirm that the hits were not interacting with the detection enzyme system, a 1536-well counterscreen against the ADP-Glo kit (Promega) was utilized, as described in Davis et al., 2013 [1]. For this assay, an ATP/ADP mix of 80% ATP and 20% ADP was used to mimic the PI5P4K-alpha enzyme reaction. […] Therefore, true inhibitors of PI5P4K-alpha should have no activity in this assay. Davis et al., PLoS One. 2013;8(1):e54127. NIH Chemical Genomics Center [NCGC] NIH Molecular Libraries Probe Centers Network [MLPCN] MLPCN Grant: MH096575 Assay Submitter (PI): Atsuo Sasaki, Beth Israel Deaconess Medical Center
Two micoliter of assay buffer (0.038 M HEPES pH 7.4, 0.28 mM EGTA, 0.1% CHAPS, 7.5% DMSO) was dispensed into Greiner white solid bottom 1536-well assay plates. Compounds were then transferred via Kalypsys pin tool equipped with 1536-pin array (10 nL slotted pins, V&P Scientific, San Diego, CA). Next, 1 uL of ATP / ADP mix (4 uM ATP / 1 uM ADP final concentrations in 20 mM HEPES pH 7.4, 60 mM MgCl2, and 0.1% CHAPS) was added for a total reaction volume of 3 uL. The plates were incubated at room temperature for 60 minutes. To detect the activity, 2 uL of ADP-Glo reagent 1 was added to each well followed by 45 min room temperature incubation. Then, 4 uL of ADP-Glo reagent 2 was added to each well and the plates were incubated further for 30 min at room temperature. Finally, luminescence signal was detected using the PerkinElmer ViewLux plate reader (30 sec exposure). The data was normalized to control wells with 20% ADP / 80% ATP and wells with 100% ATP.
As for `Cc1cnc(NC(=O)CSc2c(Cl)cccc2Cl)s1`, the molecule was classed as inactive.
Take `Cc1cc(=O)n2[nH]c(-c3sccc3-n3c(C)ccc3C)cc2n1`: the molecule was called inactive.
For `O=C(Cc1cccs1)N(CC1CCCO1)C1(C(=O)NC2CCCCC2)CCCCC1` (stereo not given) the value was “inactive”.
For `CCOC(=O)C1Nc2ccc(C(F)(F)F)cc2C2C=CCC12` (stereo not given) the value was “inactive”; for `O=C1CC(c2ccccc2)=NN1c1ccc([N+](=O)[O-])cc1`, “inactive”.
In the case of `CC(=O)N1c2ccc(S(=O)(=O)NCCC(=O)N(C)C3CCCCC3)cc2CC1C` (stereo not given), the molecule was called inactive.
As to `O=C(COc1ccc(-n2cnnn2)cc1)Nc1ccccc1Cl`, the outcome was inactive.
For `Cc1cccnc1NC(=O)CSc1nnc(COc2ccc(C(C)C)cc2)n1C` the value was “inactive”.
As for `O=C(Nc1ccc(S(=O)(=O)Nc2nccs2)cc1)c1cc(-c2ccncc2)nc2ccccc12`, the result was inactive.
In the case of `Cc1csc(=O)n1CCC(=O)OCC(=O)Nc1ccc(N2CCOCC2)cc1`, the molecule was called inactive.
The same measure for `CCC(c1nnnn1Cc1ccco1)N(CCc1ccccc1)Cc1cc2ccc(OC)cc2[nH]c1=O` (stereo not given): “inactive”.
The same measure for `Cc1ccc(C(c2nnnn2CS(=O)(=O)c2ccc(C)cc2)N2CCC(C)CC2)cc1` (stereo not given): “inactive”; for `COc1cccc2c(C)c(C(=O)O)[nH]c12`: “inactive”; for `CC(CNC(=O)c1ccc(Br)o1)NC(=O)c1ccc(Br)o1` (stereo not given): “inactive”.
The same measure for `Cc1ccc(Cc2c(-c3ccco3)nc3ccc(Cl)cn23)cc1`: “inactive”; for `OCCNc1nc(Nc2ccc(Cl)c(Cl)c2)nc2ccccc12`: “inactive”.
As for `O=C(c1cc(-c2ccco2)nc2ccccc12)N(Cc1nnc(-c2ccc(Cl)cc2)o1)C1CC1`, the molecule was classed as inactive.
`O=C(c1cc2c(s1)CCC2)N1CCN(c2ccccc2)CC1`: the molecule was classed as inactive.
The same measure for `O=C(c1cccnc1)N(c1cc2sc(=O)oc2c2ccccc12)S(=O)(=O)c1ccccc1`: “inactive”; for `COc1ccc(C(=O)N2CCC(C(=O)Nc3ccc(C)cc3)CC2)cc1`: “inactive”; for `COc1ccc(OCCCC(=O)Nc2nnc(C3CCCO3)s2)cc1` (stereo not given): “inactive”.
Regarding `Cc1cc(NC(=O)Nc2ccccc2[N+](=O)[O-])no1`, the molecule was classed as inactive.
As to `O=c1oc2cc(O)ccc2cc1-c1ccc(F)cc1`, the molecule was called inactive.
With `COCCNC(=O)Nc1ccc2nc(-c3ccco3)c(-c3ccco3)nc2c1`, the call was inactive.
Turning to `COc1ccc(S(=O)(=O)/N=C2\C=C(NS(=O)(=O)c3ccccc3)C(=O)c3ccccc32)cc1`, the molecule was classed as inactive.
For `COc1ccc(CCCc2nnc(SCc3nc4ccccc4c(=O)[nH]3)n2C)cc1` the value was “inactive”.
As for `CCOC(=O)c1cc2c(=O)[nH]c(C(Cl)(Cl)Cl)nc2o1`, the result was inactive.
Turning to `OCCCNc1nccc(-c2cc(Nc3cccc(Cl)c3)ncn2)n1`, the molecule was called inactive.
As to `O=S(=O)(Nc1ccc2cn[nH]c2c1)c1ccccc1`, the outcome was inactive.
The same measure for `COc1cccc(C(=O)Nc2nc3ccc(S(C)(=O)=O)cc3s2)c1`: “inactive”.
The same measure for `O=c1[nH]c2ccccc2n2c(-c3ccccc3)nnc12`: “inactive”; for `O=C(Cn1cnc2c(OCc3ccccc3)ncnc21)NCc1nc2ccccc2[nH]1`: “inactive”.
With `O=C(Nc1nc(-c2ccncc2)cs1)C1COc2ccccc2O1` (stereo not given), the call was inactive.
For `COc1cc(=O)[nH]c(=O)n1C(=O)Cc1ccccc1` the value was “inactive”; for `COc1ccc(-c2cc(C(=O)Nc3ccccc3O)c3ccccc3n2)cc1`, “inactive”.
With `Cc1cccc(C)c1NC(=O)C(c1ccc(C(F)(F)F)cc1)n1c(=O)c(-c2ccco2)nc2ccccc21` (stereo not given), the molecule was called inactive.
For the molecule `O=C(NC1CCCCC1)C(c1cc2ccccc2o1)n1c(=O)c(-c2ccco2)nc2ccccc21` (stereo not given), the call was inactive.
Turning to `COc1ccc(C(CNC(=O)c2ccc(OCc3cscn3)cc2)N2CCCC2)cc1` (stereo not given), the call was inactive.
Regarding `Cc1cc2nc(-c3ccco3)c(Cc3cccc(F)c3)n2c(C)c1Br`, the outcome was inactive.
The same measure for `O=C(CCNS(=O)(=O)c1ccc(Br)s1)NCc1ccccc1Cl`: “inactive”; for `C[C@H](NC(=O)c1nc[nH]c1C(=O)N[C@@H](C)C(=O)OC(C)(C)C)C(=O)OC(C)(C)C`: “inactive”.
As to `CC(Oc1ccc(F)cc1)C(=O)N1CCN(c2ncccn2)CC1` (stereo not given), the call was inactive.
Turning to `Cn1c(SCC(=O)Nc2ccc(Cl)cc2)nc(O)cc1=O`, the molecule was classed as inactive.
For `Cc1ccc(Cn2c(C)nc3c(c2=O)c2nc4ccccc4nc2n3Cc2ccco2)cc1`, the result was inactive.
In the case of `O=C(COC(=O)c1ccccc1O)NCc1ccco1`, the outcome was inactive.

Source of the values: PubChem BioAssay AID743285 (National Center for Advancing Translational Sciences (NCATS), 2014).
